# An excerpt weighted towards active compounds, which were near 13% of everything screened.
# A350 autofl: qHTS Assay for Spectroscopic Profiling in A350 Spectral Region | 11% of 59,000 active | Compound autofluorescence, 340/450 nm, Alexa 350 dye-equivalents; hits give high values | max dye-equivalent concentration, M; in the data active = max dye-equivalent concentration above about 10 nM; inconclusive = mostly about 1.1 nM to 9.6 nM
# HSD17B inhib: qHTS Assay for Inhibitors of HSD17B4, hydroxysteroid (17-beta) dehydrogenase 4. Potency, µM (highest dose often 57.1 µM), for inactives: at the highest dose activity change, negative = inhibition, hits mostly inhibitors. 7.6% of 75,000 active. 3-hydroxyacyl-CoA dehydrogenase type-2 (Homo sapiens), Q99714. recombinant HSD17B10, NADH fluorescence kinetic;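 also: the protocol describes HADH2 (HSD17B10) and not the HSD17B4 of the title; potency is read from the fitted curve at half-maximal effect; % is scaled to controls: 0 for no effect and ±100 for the full control effect; nearly all actives have a fitted effect of over 70% in size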
#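 Enzyme plus compound, 15 min room temperature; substrate mix added (NAD+ 1 mM, beta-hydroxybutyryl-CoA 90 uM final); plates read kinetically for NADH fluorescence. HADH2 was His-tagged, E. coli-derived, 20 nM.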
# AID923: qHTS Assay for Allosteric/Competitive Inhibitors of Caspase-1: Spectroscopic Profiling in AFC Spectral Region. AID 923, 2007. compound fluorescence, AFC spectral region (405/520 nm). 1.1% of 75,000 active. Potency, µM (series often up to 57.5 µM), for the others: at the highest dose fluorescence increase, hits mostly activators; also: potency is read from the fitted curve at half-maximal effect; 0% is about no effect
#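 Titrations up to 57 uM read every 20 sec for 3 min (405/520 nm) with 50 nM caspase 1 and 5 uM Ac-WEHD-AFC, pH 7.5 HEPES buffer. Fluorescence-vs-time intercept gave baseline, scaled against on-plate AFC standard.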
# 4-MU autofl: qHTS Assay for Spectroscopic Profiling in 4-MU Spectral Region; max dye-equivalent concentration, M; compound autofluorescence, 340/450 nm, 4-MU equivalents; hits give high values; 11% of 59,000 active; AID 589, 2007; in the data active = max dye-equivalent concentration above about 10 nM; inconclusive = mostly about 1.1 nM to 9.6 nM
#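 Compounds in 100 mM Tris, pH 8.0, incubated 15 min at room temperature, then fluorescence read at 340 nm excitation/450 nm emission. Signal converted to 4-MU dye-equivalent concentration using an on-plate six-point 4-MU standard curve.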
# HADH2 inhib: qHTS Assay for Inhibitors of HADH2 (Hydroxyacyl-Coenzyme A Dehydrogenase, Type II); AID 886, 2007; 3-hydroxyacyl-CoA dehydrogenase type-2 (Homo sapiens), Q99714; Potency, µM (top dose mostly 57.1 µM), inactives show top-dose activity change, negative = inhibition, most hits filed as inhibitors; recombinant HADH2, NADH fluorescence, beta-hydroxybutyryl-CoA; 3.4% of 73,000 active; also: potency is read from the fitted curve at half-maximal effect; % is scaled to controls: 0 for no effect and ±100 for the full control effect; nearly all actives have a fitted effect of over 60% in size
# Target sequence (Q99714 whole entry, looked up, one chain of several): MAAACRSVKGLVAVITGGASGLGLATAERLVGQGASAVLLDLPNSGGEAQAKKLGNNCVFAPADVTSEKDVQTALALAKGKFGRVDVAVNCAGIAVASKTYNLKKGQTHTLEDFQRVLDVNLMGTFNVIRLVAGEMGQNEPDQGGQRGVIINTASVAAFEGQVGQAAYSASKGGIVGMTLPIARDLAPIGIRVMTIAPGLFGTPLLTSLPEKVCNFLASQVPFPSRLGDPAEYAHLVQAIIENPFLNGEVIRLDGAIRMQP
#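 20 nM HADH2 + cpd, 15 min RT; add 1 mM NAD+/90 uM beta-hydroxybutyryl-CoA; kinetic fluorescence 360/450 nm, 4 min. Tris-HCl pH 9.0, 0.01% Tween-20.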
# * marks the source's active call; other numbers are inactive results; i = inactive; ? = inconclusive; . = no result shown; [ ] = dose if it differs, or a comment. Unless noted, calls follow the shape of the dose curve; as a rule, active = well fitted curve in the direction sought with a large enough effect; inconclusive = small, poorly fitted or top-dose-only effect, or another doubt; inactive = no such curve, though single readings can be large; an effect the other way counts as inactive or inconclusive.
SMILES,A350 autofl,HSD17B inhib,AID923,4-MU autofl,HADH2 inhib
OC(COc1ccc2c(c1)CCC2)CN1CCN(c2ccccc2F)CC1 (configuration not stated),i,-13%,-1%,i,2%
COc1ccc(CNC(=O)Cn2nc(-c3ccc4c(c3)OCCO4)ccc2=O)cc1,1.3e-07M*,i,2%,1.6e-07M*,-14%
COc1cc2c(cc1OC)CN(C(=O)CSc1nc(N)c(C#N)cc1C#N)CC2,2.2e-08M*,?,5%,1.5e-08M*,?
CN(C)C(=O)c1ccc(-c2ccc3ncnc(Nc4ccccc4)c3c2)cc1,?,-15%,2%,?,5%
CCN(CC)CCN1C(=O)C(=O)/C(=C(/O)c2ccncc2)C1c1ccccc1F (configuration not stated),1.8e-08M*,1%,0%,1.3e-08M*,-2%
COc1ccc(C2C3=C(CC(C)(C)CC3=O)Nc3c2c(=O)[nH]c2nc(C)nn32)cc1 (configuration not stated),5.5e-08M*,6%,3%,1.5e-07M*,3%
CCn1c(=O)cc(OCC(=O)N2CCc3ccccc32)c2ccccc21,.,-5%,0%,.,6%
CCCC(=O)Nc1ccc(C(=O)NCC(=O)OCC)cc1,1.9e-07M*,25µM*,14%,1.9e-07M*,-18%
COC(=O)C/C=C\[C@@H](C)[C@@H](CO)NS(=O)(=O)c1ccc(C)cc1,.,1%[11.4 µM],-4%[11.5 µM],.,-6%[11.4 µM]
CCC1(C)Cc2c(C#N)c(N)sc(=S)c2CO1 (configuration not stated),2.8e-08M*,.,.,2.3e-08M*,.
C[C@@H](CC(=O)O)[C@@H](N)C(=O)O,.,-5%,1%,.,0%
C/C(CCN1CCCCc2nc(C)c(C)cc21)=N\O[C@@H](C)CN1CCCc2nc(C)c(C)cc21,.,-3%[11.4 µM],4%[11.5 µM],.,12%[11.4 µM]
CCCc1cc(C(=O)Nc2sc(C)c(CC)c2C#N)no1,.,?,4%,.,?
N#Cc1nc(-c2ccco2)oc1NCCc1ccccc1,?,32µM*,2%,?,?
CCN(CC)CCCN1C(=O)C(=O)/C(=C(/O)c2ccc3c(c2)CC(C)O3)C1c1ccncc1 (configuration not stated),i,.,.,i,.
O=c1[nH]c(NCc2ccccc2)nc2c1CCCC2,?,3%,1%,?,-2%
O=C(c1cnccn1)N1CCC2(CCCN(c3ccccc3)C2)CC1,i,-3%,0%,i,7%
CNC(=O)c1c(I)c(C(=O)NCC(=O)Nc2c(I)c(C(=O)O)c(I)c(C(=O)NCCO)c2I)c(I)c(N(C)C(C)=O)c1I,i,3%[25.6 µM],1%[25.7 µM],i,7%[25.6 µM]
CC1Cc2cc(/C(O)=C3/C(=O)C(=O)N(Cc4ccco4)C3c3cccs3)ccc2O1 (configuration not stated),i,20µM*,-1%,i,-17%
O=C(O)CNC(=O)[C@H]1NC(C(F)(F)F)(C(F)(F)F)OC1(C(F)(F)F)C(F)(F)F,i,11%[11.4 µM],-1%[11.5 µM],i,-5%[11.4 µM]
CCOC(=O)Cn1c(=N)n(Cc2ccccc2)c2ccccc21,i,9%,0%,i,9%
CCCOC(=O)c1c(N)sc2c1CCC2,.,-11%,0%,.,-18%
COc1cccc(-n2c(SCC(N)=O)nc3c([nH]c4ccccc43)c2=O)c1,1.6e-08M*,?,0%,1.4e-08M*,?
O=C1NC(=O)c2cc(NC(=O)C3CCCCC3)ccc21,1.7e-07M*,25µM*,1%,1.5e-07M*,?
COc1ccccc1-c1ccc(C(=O)O)o1,?,32µM*,-1%,i,25µM*
SMILES,A350 autofl,HSD17B inhib,AID923,4-MU autofl,HADH2 inhib
COc1cccc(-c2ccc3ncnc(NCc4cccnc4)c3c2)c1,i,32µM*,1%,i,16%
CCOc1ccc(-c2nc(C#N)c(N3CCN(C)CC3)o2)cc1,?,25µM*,-1%,?,16µM*
COC(=O)c1ccc(C(=O)OC)c(NC2=NS(=O)(=O)c3ccccc32)c1,2.2e-07M*,17%,3%,2.4e-07M*,?
Cc1ccc(NC2SC(=O)N(Cc3cccc(C(=O)O)c3)C2=O)cc1 (configuration not stated),1.2e-08M*,-3%,-1%,?,-26%
COCCNC(=O)c1noc2c1CCc1cc(OC)ccc1-2,i,10µM*,-2%,i,10%
CN(C)CCCN=c1c2ccccc2n(C)c2[nH]c(=O)n(C)c(=O)c12,2.7e-08M*,-7%[11.4 µM],0%[11.5 µM],2.4e-08M*,-4%[11.4 µM]
CCn1c(/C=N/n2cnnc2)nc2ccccc21,.,25µM*,4%,.,32µM*
CC(=O)N1CCC[C@@]2(CCN(c3ccncc3)C2)C1,i,6%,4%,i,-7%
CN(C)Cc1ccccc1-c1cncnc1NC1CC1,i,-4%,-1%,i,2%
CCOC(=O)C1=C(C)NC(C)=C(C(=O)OCC)C1c1cc2ccc(C)cc2[nH]c1=O,1.1e-08M*,25µM*,12%,1.1e-08M*,14%
COC(=O)c1ccc(C(=O)OC)c(NC(=O)CCC(=O)O)c1,.,25µM*,15%,.,11%
Cn1c(-c2ccccc2)c(CCO)c2ccccc21,i,32µM*,-2%,i,?
COc1ccc(N2C(=O)CCC(C(=O)NCCN3CCOCC3)C2c2ccc(OC)c(OC)c2)cc1 (configuration not stated),?,16%,3%,?,6%
c1ccc(CNc2ccnc(-c3ccoc3)n2)cc1,i,-6%,5%,i,9%
O=C(Nc1ccccc1)N1CCCC2(CCN(C(=O)c3cc(C(F)(F)F)cc(C(F)(F)F)c3)CC2)C1,i,7%,-3%,i,8%
O=C(NCCCN1CCN(c2ccccc2)CC1)Nc1ccccc1C(F)(F)F,i,8%,1%,i,6%
CCN(CC)CCN1C(=O)C(=O)/C(=C(/O)c2ccc(F)cc2)C1c1ccncc1 (configuration not stated),i,.,.,i,.
C=C[C@](C)(O)CCC1C(=C)CC(OC(C)=O)C2C(C)(C)CCCC12C (some centres not stated),.,-3%,-1%,.,.
Cc1cc(=O)oc2ccc(OCC(=O)N3CCC(C)CC3)cc12,5.3e-08M*,?,-2%,5e-08M*,-24%
Oc1ccc2cccnc2c1,1.9e-08M*,-22%,16µM*,1.4e-08M*,1%
CN1CCN(Cc2c(O)ccc3c(=O)c(Oc4ccccc4Cl)c(C(F)(F)F)oc23)CC1,.,?,18%,.,-17%
CN(C)CCNc1oc(COc2cccc(Cl)c2)nc1C#N,?,-4%,8%,i,9%

# Compound activity as filed in PubChem BioAssay.
